Data as given in PubChem BioAssay.
Values joined by “and” are separate entries in the source; they are usually repeats but may differ in a detail not shown here. Equal values may be shown once.

How the values were obtained:
[1] = test system: Botulinum neurotoxin type F light chain protease (Clostridium botulinum); assay: Botulinum neurotoxin type F light chain protease inhibition, multiplex microsphere flow cytometry, validation set (AID 588459); details: multiplex microsphere protease substrate cleavage assay, at 10 µM, stronger effect = higher value
[2] = target: Botulinum neurotoxin type A (Clostridium botulinum) (UniProt P0DPI0); assay: BoNT/A light chain protease inhibitors, biochemical, multiplex microsphere flow cytometry, validation set (AID 588460); details: at 10 µM, stronger effect = higher value
[3] = target: Lethal factor (Bacillus anthracis) (UniProt P15917); assay: Lethal factor protease inhibitors, Bacillus anthracis, multiplex microsphere cleavage assay, validation set (AID 588461); details: flow cytometry, at 10 µM, stronger effect = higher value

Measured: inhibition

CC(=O)OCC#CCSc1nc2ccccc2n1C
inactive: [1] 0.7% | [2] -0.6% | [3] -1.5%

O=C(Cc1ccccc1[N+](=O)[O-])NCCCN1CCOCC1
inactive: [1] -1.6% | [2] -0.1% | [3] 6.7%

CCCC(=O)O[C@]1(C(=O)COC(C)=O)CC[C@H]2[C@@H]3C[C@H](F)C4=CC(=O)C=C[C@]4(C)[C@@]3(F)[C@@H](O)C[C@@]21C
inactive: [1] -1.4% | [2] 0.4% | [3] -0.6%

O=C(/C=C/c1ccc(F)cc1)N1CC[C@@]2(O)CCCC[C@H]2C1
inactive: [1] -2.9% | [2] -2.2% | [3] 5.2%

CCc1nc2ccccc2n1Cc1ccc(OC)c(OC)c1
inactive: [1] -1.2% | [2] 0.6% | [3] 0.6%

CCCC(=O)Nc1ccccc1NC(C)=O
inactive: [1] 1.4% | [2] 0.3% | [3] -2.9%

CC(=O)Oc1ccc(C2OC(=O)c3ccccc3N2C(C)=O)cc1 (centres undefined)
inactive: [1] 2% | [2] 0.3% | [3] 3.3%

COc1ccc2[nH]cc(CCNC(=O)C3CCCNC3=O)c2c1 (centres undefined)
inactive: [1] -3.2% | [2] -1.5% | [3] -5.3%

O=C(NO)c1ccccc1O
inactive: [1] 3.3% | [2] 2% | [3] -4%

CC(=O)N1CC2(C)CN(C(C)=O)CC(C)(C1)C2
inactive: [1] -2.3% | [2] -1.6% | [3] 7.3%

COc1ccc(C(=O)N2c3cc4c(cc3C(C)=CC2(C)C)OCO4)cc1
inactive: [1] 3.7% | [2] 0% | [3] 4%

CC(=O)NCCCCCCNC(C)=O
inactive: [1] 5.8% | [2] 2.3% | [3] 10.8%

CC(C)(C)NCC(O)COc1cccc2c1C[C@H](O)[C@H](O)C2 (some centres undefined)
inactive: [1] -2.3% | [2] 0.4% | [3] 1.6%

Cc1ccc(S(=O)(=O)NC(=O)NN2CCCCCC2)cc1
inactive: [1] -4.6% | [2] -1.6% | [3] -4.1%

CC(C)Cc1cc(C(=O)N2CCC(N3CCC(C(=O)N4CCCC4)CC3)CC2)n[nH]1
inactive: [1] -0.1% | [2] -2% | [3] -0.4%

CCOC(=O)c1c(C)oc2cc(Br)c(OC(C)C(=O)OCC)cc12 (centres undefined)
inactive: [1] -0.6% | [2] 0.5% | [3] -2.8%

C[C@]12CCC3C(CC=C4C[C@@H](O)CC[C@@]43C)C1CCC2[C@]1(C)CCC(=O)O1 (some centres undefined)
inactive: [1] 0.6% | [2] -0.3% | [3] -5.1%

COc1ccc2cc[nH]c2c1
inactive: [1] -1.5% | [2] -0.4% | [3] 2.8%

COc1cc(C(=O)N/C(=C\c2cn(C)c3ccccc23)C(=O)NCCCO)cc(OC)c1OC
inactive: [1] 2% | [2] -1.2% | [3] -2.5%

CCc1c(C)c2ccc(OCC(=O)OC(C)C)c(C)c2oc1=O
inactive: [1] -1.9% | [2] -0.4% | [3] -1.3%

Cn1c(=O)c2c(ncn2Cc2ccccc2)n(C)c1=O
inactive: [1] 3.3% | [2] 3% | [3] 7.6%

CC(C)c1ccc(OCc2ccc(C(=O)O)o2)cc1
inactive: [1] 0.6% | [2] -0.2% | [3] 2.5%

CC(C)NC(=O)C1(c2ccccc2)CCOCC1
inactive: [1] -2.6% | [2] -0.5% | [3] -2.6%

Cc1cccc(C)c1NS(=O)(=O)c1ccc(NC(=O)c2ccc(Cl)c([N+](=O)[O-])c2)cc1
inactive: [1] 2.3% | [2] -0.2% | [3] 0.9%

Cc1ccc(C2=NOC(=O)/C2=C\C=C\c2ccccc2)cc1
inactive: [1] 2.1% | [2] 1% | [3] 0.5%

Cc1ccc2c(c1)c1c3n2CCCN(Cc2ccccc2)C3CCC1 (centres undefined)
inactive: [1] -0.2% | [2] -0.1% | [3] -3%

CCOC(=O)C1=C[C@]2(CC)CCCN3CCc4c(n1c1ccccc41)[C@@H]32
inactive: [1] 1.3% | [2] -0.9% | [3] -7.9%

Cc1c(OCC(F)(F)F)ccnc1CS(=O)c1nc2ccccc2[nH]1 (centres undefined)
inactive: [1] -1% | [2] -0.5% | [3] -2.4%

O=C(Cc1ccc(Br)cc1)c1ccc(O)cc1O
inactive: [1] -3.5% | [2] -0.4% | [3] -5.4%

CC(=O)Nc1c(I)c(NC(C)=O)c(I)c(C(=O)O)c1I
inactive: [1] -0.5% | [2] -1.9% | [3] 0.5%

Cc1ncc([N+](=O)[O-])n1CCO
inactive: [1] 3% | [2] -0.4% | [3] -4.2%

CCNC(=O)C(Cc1ccccc1)NC(=O)OCc1ccccc1 (centres undefined)
inactive: [1] 0.3% | [2] -1.4% | [3] 5.5%

O=C(CCCN1CCC(O)(c2ccc(Cl)cc2)CC1)c1ccc(F)cc1
inactive: [1] -3.5% | [2] 1.1% | [3] 3.7%

Cc1ccc(C(=O)COC(=O)c2cccc(N3C(=O)c4c(C)nc5ccccc5c4C3=O)c2)cc1C
inactive: [1] -1.2% | [2] -1.1% | [3] -0.1%

CC(C)CCOCC(=O)Nc1cccc(C(=O)O)c1
inactive: [1] 2.9% | [2] 0% | [3] -0.3%

O=C(O)CP(=O)(O)O
inactive: [1] 1.3% | [2] 0.3% | [3] -2.7%

CC1Cc2ccccc2N1NC(=O)c1ccc(Cl)c(S(N)(=O)=O)c1 (centres undefined)
inactive: [1] 1.4% | [2] 0.7% | [3] -0.2%

CCn1c(N2CCN(CC(=O)c3c(C)n(C)c4ccc(OC)cc34)CC2)nc2c1c(=O)[nH]c(=O)n2C
inactive: [1] -1.4% | [2] -0.8% | [3] -10.7%

OCCC1CN(Cc2nc(-c3ccccc3)cs2)CCN1Cc1ccc(F)cc1 (centres undefined)
inactive: [1] 3.5% | [2] 0.9% | [3] 8.5%

O=S(=O)(NCCCCCNS(=O)(=O)c1ccccc1)c1ccccc1
inactive: [1] 0.4% | [2] -0.1% | [3] -0.7%

CC(C)(C)c1csc(N/N=C/c2cccnc2)n1
inactive: [1] -3.3% | [2] 0.5% | [3] 0.6%

O=C(O)Cc1ccc(O)c(F)c1
inactive: [1] 2.3% | [2] -0.5% | [3] -3.6%

CSCC[C@H](NC(=O)Nc1ccc(C)cc1C)C(=O)O
inactive: [1] -2.1% | [2] 1.4% | [3] 0.5%

COc1ccc2c(CC(=O)NCC3CCC(C(=O)O)CC3)cc(=O)oc2c1 (centres undefined)
inactive: [1] 1% | [2] -0.1% | [3] 3.6%

O=[N+]([O-])c1ccc2cn[nH]c2c1
inactive: [1] 2.9% | [2] -0.5% | [3] 4%

O=C(O)C[C@@H](O)C(=O)O
inactive: [1] 0.4% | [2] -0.4% | [3] -1.2%

C[n+]1ccccc1/C=N/O
inactive: [1] 2.2% and 2.6% | [2] 0.3% and 1.2% | [3] -1.8% and -6.4%

NC(=O)c1cnccn1
inactive: [1] 0.4% | [2] 0.7% | [3] 5.7%

CCOc1ccccc1OCCOc1ccc(F)cc1
inactive: [1] 0.7% | [2] -1.2% | [3] 6.2%

N/C(=N\OS(=O)(=O)c1ccc2ccccc2c1)c1cccnc1
inactive: [1] -1.4% | [2] -0.9% | [3] 0.2%

CCN(CC)CCCNC(=O)C1c2ccccc2Oc2ccccc21
inactive: [1] 4.2% | [2] 0.7% | [3] -0.4%

COc1cc2c(cc1OC)C(c1ccc(-c3cc(Cl)ccc3Cl)o1)=NCC2
inactive: [1] 0.4% | [2] 0.7% | [3] -4.2%

C#C[C@]1(O)CC[C@H]2[C@@H]3CCC4=C(CCC(=O)C4)[C@H]3CC[C@@]21C
inactive: [1] 0.3% | [2] 0.1% | [3] 0.8%

CS(=O)(=O)Nc1cccc(C(=O)CC2(O)C(=O)Nc3ccc(Br)cc32)c1 (centres undefined)
inactive: [1] 3.1% | [2] 1.3% | [3] 6.6%

COc1cc(NC(=O)N[C@@H](Cc2ccccc2)C(=O)O)cc(OC)c1
inactive: [1] 1.2% | [2] 0.4% | [3] -2.8%

CO[C@@]1(NC(=O)Cc2cccs2)C(=O)N2C(C(=O)O)=C(COC(N)=O)CS[C@@H]21
inactive: [1] -1.9% | [2] 1.4% | [3] -10%

CC(=O)Oc1cc2oc(=O)cc(C)c2cc1OC(C)=O
inactive: [1] -1.8% | [2] -0.8% | [3] 1.8%

Cc1ccccc1C(=O)NNc1ncnc2c1cnn2C
inactive: [1] 3.1% | [2] -0.7% | [3] 1.7%
